Assay results: PubChem BioAssay AID651871 (Sanford-Burnham Center for Chemical Genomics, 2012)
Several values for one entry are separate records, joined by “and”; a condition that tells them apart may be missing. Identical values can stand only once.

Tested on: HL-1
Experiment: cardiomyocyte survival under oxidative or metabolic stress – cell-based, panel, H9c2 and HL-1, ATP luminescence, set 2, SAR follow-up (AID 651871);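 note: cells exposed to stressor for 2 h before ATP readout; reference of the scale not given here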
Conditions: H9c2/HL-1 cardiomyocytes, 2-deoxyglucose stress, with 2-deoxyglucose, run 16, at 19.8 µM (top of the series)

## COc1ccc2c(c1OC)C(=O)N1c3ccccc3C(=O)N(Cc3cccc(Cl)c3Cl)C21 (stereo unspecified)
  activity (protection/inhibition): 50.9% and 45%
